From PubChem BioAssay
Compounds with a hit are over-represented: about 2.3% of the library has one in this group of screens.
CHO-K1 Ca antag: M1 antagonist counterscreen hit in parental CHO-K1 cells; hit rate 0.6% among 360,000; ATP-induced calcium, Fluo-8 fluorescence; inhibition, % at 3 µM; AID 602250;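 active = inhibition above a per-plate cutoff, the plate's mean sample inhibition plus 3 SD, cut at about 24% in these data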;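 note: 0% = DMSO plus EC80 ATP and 100% = DMSO alone without ATP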
M1 PAM parental: nonselective activator or artifact in parental CHO-K1 calcium assay | hit rate 0.02% among 360,000 | ATP EC20, Fluo-8 calcium fluorescence; 0% at ATP EC20, 100% at ATP max | activation, % at 3 µM;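 active = activation above the run cutoff, the mean activation of all test compounds plus 3 SD, cut at about 40% in these data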;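 note: peak over basal fluorescence ratio in a 140 s read after ATP addition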
M1 PAM: human CHRM1 positive allosteric modulation; CHO-K1 hM1, Fluo-8 calcium fluorescence, ACh EC20; 0% = ACh EC20, 100% = maximal ACh; AID 588819; hit rate 0.088% among 360,000; activation, % at 3 µM; in the data active = activation above about 19%, passing the limit was not always enough
Target sequence (P11229 whole entry, looked up): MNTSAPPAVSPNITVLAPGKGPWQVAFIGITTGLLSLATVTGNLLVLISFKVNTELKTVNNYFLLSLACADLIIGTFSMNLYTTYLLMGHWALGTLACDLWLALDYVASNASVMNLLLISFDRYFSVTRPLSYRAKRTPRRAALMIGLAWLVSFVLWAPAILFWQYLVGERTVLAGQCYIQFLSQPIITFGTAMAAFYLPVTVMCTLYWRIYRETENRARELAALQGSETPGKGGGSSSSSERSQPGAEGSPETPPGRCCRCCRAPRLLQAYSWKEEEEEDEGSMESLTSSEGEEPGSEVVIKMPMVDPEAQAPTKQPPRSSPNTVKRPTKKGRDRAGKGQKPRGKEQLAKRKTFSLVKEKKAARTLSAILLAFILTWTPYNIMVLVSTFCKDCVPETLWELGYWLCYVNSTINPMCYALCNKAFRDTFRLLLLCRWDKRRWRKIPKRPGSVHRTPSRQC
CHRM1 agonist: human M1 muscarinic receptor agonism; CHO-K1 hM1, Fluo-8 calcium fluorescence, agonist mode; 0% DMSO, 100% acetylcholine EC100; hit rate 0.33% among 360,000; activation, % at 3 µM; P11229;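 active = activation above the run's mean compound activation plus 3 SD, cut at about 16% in these data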;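 note: peak over basal fluorescence ratio within a 140 s kinetic read after compound addition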
M1 antag: blocks human M1 muscarinic receptor. P11229. CHO-K1 hM1, Fluo-8 calcium fluorescence, ACh EC80 antagonist. inhibition, % at 3 µM. hit rate 1.3% among 360,000. AID 588852;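 active = percent inhibition above its own plate's cutoff, namely the mean of that plate's compound wells plus 3 SD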;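 note: peak over basal fluorescence ratio during 140 s after agonist addition; 0% = ACh EC80 plus DMSO and 100% = DMSO alone without agonist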
CHO-K1 Ca ag: nonselective activator or artifact in parental CHO-K1 cells; hit rate 0.48% among 360,000; Fluo-8 calcium fluorescence; scaled to maximal ATP response, vehicle zero; activation, % at 3 µM; in the data active = activation above about 15%;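 note: untransfected CHO-K1 host cells lacking M1 receptor as counterscreen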
Active calls of the source: *.

How did CN(C)C(CNc1ncnc2sc3c(c12)CCCCC3)c1ccco1 (stereo not given) do in these assays?
CHO-K1 Ca antag: -6; M1 PAM parental: 12; M1 PAM: -15; CHRM1 agonist: -7; M1 antag: 17; CHO-K1 Ca ag: 0

How did CC12CCC(=O)C=C1CCC1C2CCC2(C)C(C(=O)CO)CC(O)C12 (stereo not given) do in these assays?
CHO-K1 Ca antag: -9; M1 PAM parental: 8; M1 PAM: 5; CHRM1 agonist: 0; M1 antag: -18; CHO-K1 Ca ag: 2

How did CCCCN(CC)CCNC(=O)CN1C(=O)COc2ccc(S(=O)(=O)N3CCCC3)cc21 do in these assays?
CHO-K1 Ca antag: -9; M1 PAM parental: 2; M1 PAM: -6; CHRM1 agonist: -8; M1 antag: 1; CHO-K1 Ca ag: 0

How did COc1ccccc1N/C(N)=N/c1nc(C)cc(C)n1 do in these assays?
CHO-K1 Ca antag: -10; M1 PAM parental: 24; M1 PAM: 1; CHRM1 agonist: -5; M1 antag: -10; CHO-K1 Ca ag: 2

What do the screens show for `CCCCSCCCNC(=O)c1ccc2c(c1)N(CC)C(=O)c1ccccc1S2=O` (stereo not given)?
CHO-K1 Ca antag: -14; M1 PAM parental: 4; M1 PAM: 1; CHRM1 agonist: -10; M1 antag: -12; CHO-K1 Ca ag: -1

Results for COc1cccc(NC(=O)CN(C)C(=O)C2=COCCO2)c1 ?
CHO-K1 Ca antag: 6; M1 PAM parental: 20; M1 PAM: 14; CHRM1 agonist: 1; M1 antag: -10; CHO-K1 Ca ag: 2

What do the screens show for `CCc1ccc(OC(C)C(=O)Nc2ccc(S(=O)(=O)Nc3nccs3)cc2)cc1` (stereo not given)?
CHO-K1 Ca antag: -8; M1 PAM parental: -1; M1 PAM: 4; CHRM1 agonist: 17*; M1 antag: 4; CHO-K1 Ca ag: 10

What do the screens show for `CCN(CC)S(=O)(=O)c1cc(NC(=O)CNc2cccc(S(=O)(=O)N3CCCC3)c2)ccc1C`?
CHO-K1 Ca antag: 19; M1 PAM parental: -4; M1 PAM: -6; CHRM1 agonist: -1; M1 antag: 29*; CHO-K1 Ca ag: 7

How did CCCCN1C(=N)N([C@@H](CCC)CN2CCC[C@H]2CN2C(N)=NC[C@@H]2Cc2ccccc2)C[C@H]1Cc1ccccc1 do in these assays?
CHO-K1 Ca antag: -15; M1 PAM parental: 17; M1 PAM: -35; CHRM1 agonist: -13; M1 antag: 36*; CHO-K1 Ca ag: 0

What do the screens show for `COc1cccc(C(=O)c2c(C)c(CCC#N)n3ccccc23)c1`?
CHO-K1 Ca antag: 4; M1 PAM parental: 8; M1 PAM: 9; CHRM1 agonist: -5; M1 antag: -8; CHO-K1 Ca ag: 25*

Results for COc1ccccc1C(=O)Nc1nc2ccccc2s1 ?
CHO-K1 Ca antag: -3; M1 PAM parental: 15; M1 PAM: -17; CHRM1 agonist: -6; M1 antag: 31*; CHO-K1 Ca ag: 1

How did CCn1cc(S(=O)(=O)N2CCCC2)cn1 do in these assays?
CHO-K1 Ca antag: -9; M1 PAM parental: 4; M1 PAM: 9; CHRM1 agonist: -2; M1 antag: -12; CHO-K1 Ca ag: 0

How did O=C(NC1CCCCC1)C1c2ccccc2OCC(=O)N1Cc1cccnc1 (stereo not given) do in these assays?
CHO-K1 Ca antag: -8; M1 PAM parental: 10; CHO-K1 Ca ag: 1

Results for CCOC(=O)c1c(NC(=O)CN2C(=O)NC3(CCCCC3C)C2=O)sc(C)c1CC (stereo not given) ?
CHO-K1 Ca antag: 16; M1 PAM parental: -16; M1 PAM: 0; CHRM1 agonist: 0; M1 antag: 3; CHO-K1 Ca ag: 23*

How did CCC(C)NC(=O)CCS(=O)(=O)c1ccc(Br)s1 (stereo not given) do in these assays?
CHO-K1 Ca antag: -5; M1 PAM parental: 3; M1 PAM: 3; CHRM1 agonist: -3; M1 antag: 0; CHO-K1 Ca ag: 0

Results for COCCn1c(SCC(=O)NC2CCCC2)nnc1-c1ccco1 ?
CHO-K1 Ca antag: -14; M1 PAM parental: 8; M1 PAM: 6; CHRM1 agonist: -4; M1 antag: -12; CHO-K1 Ca ag: 1

What do the screens show for `O=C(NCCCN1CCN(Cc2ccccc2)CC1)C1CCN(c2nnc(-n3cccc3)s2)CC1`?
CHO-K1 Ca antag: -4; M1 PAM parental: 9; M1 PAM: -21; CHRM1 agonist: -4; M1 antag: 44*; CHO-K1 Ca ag: 1

How did O=C(Nc1ccc(Br)c(C(F)(F)F)c1)c1ccc(C(F)(F)F)cc1 do in these assays?
CHO-K1 Ca antag: 16; M1 PAM parental: -5; M1 PAM: -23; CHRM1 agonist: 0; M1 antag: 63*; CHO-K1 Ca ag: 12

How did CCN=C1SC(C(=O)Nc2cccc(C)c2)CC(=O)N1CC (stereo not given) do in these assays?
CHO-K1 Ca antag: 15; M1 PAM parental: 5; M1 PAM: -10; CHRM1 agonist: 3; M1 antag: 33*; CHO-K1 Ca ag: 4

Results for Cc1cccc2sc(NNC(=O)c3ccc(S(=O)(=O)N4CCCC(C)C4)cc3)nc12 (stereo not given) ?
CHO-K1 Ca antag: 5; M1 PAM parental: -7; M1 PAM: -16; CHRM1 agonist: -1; M1 antag: 67*; CHO-K1 Ca ag: 1

How did O=C(CN1CCCCC1)NCC1(c2ccccc2)CCCC1 do in these assays?
CHO-K1 Ca antag: -11; M1 PAM parental: 27; M1 PAM: -26; CHRM1 agonist: -9; M1 antag: 40*; CHO-K1 Ca ag: 1

Results for Cc1nc2nc(SCC(=O)NCCCN3CCCC3)nn2c(C)c1Cc1ccccc1Cl ?
CHO-K1 Ca antag: -10; M1 PAM parental: 8; M1 PAM: -37; CHRM1 agonist: -12; M1 antag: 81*; CHO-K1 Ca ag: 0

Results for COc1ccc(Br)cc1C(=O)NC(=S)Nc1ccc(CN2CCOCC2)cc1 ?
CHO-K1 Ca antag: -23; M1 PAM parental: 22; M1 PAM: -17; CHRM1 agonist: -4; M1 antag: 32*; CHO-K1 Ca ag: 3

How did CCN(CC)S(=O)(=O)c1cccc(C(=O)N/N=C/c2ccc(O)c(O)c2O)c1 do in these assays?
CHO-K1 Ca antag: 0; M1 PAM parental: -7; M1 PAM: 26*; CHRM1 agonist: -6; M1 antag: 6; CHO-K1 Ca ag: 0

How did CCCNC(=O)c1cc(C2CCCN(C(=O)c3ccc4ccccc4c3)C2)on1 (stereo not given) do in these assays?
CHO-K1 Ca antag: 1; M1 PAM parental: 17; M1 PAM: 8; CHRM1 agonist: -2; M1 antag: -7; CHO-K1 Ca ag: 4

Results for CN(C)C(C)(C)C#CCC(c1ccccc1)c1ccccc1 ?
CHO-K1 Ca antag: -4; M1 PAM parental: 5; M1 PAM: -25; CHRM1 agonist: -7; M1 antag: 87*; CHO-K1 Ca ag: 2

What do the screens show for `COCC(C)NC(C(=O)Nc1ccc(Cl)c([N+](=O)[O-])c1)c1ccccc1` (stereo not given)?
CHO-K1 Ca antag: 3; M1 PAM parental: -2; M1 PAM: 31*; CHRM1 agonist: -6; M1 antag: 3; CHO-K1 Ca ag: 0
